Each structure is given as a SMILES string. This is part of a sample that, as a whole, favours compounds with a hit. Of some 83,000 tested, about 20% had one in any assay.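 Cell lines were cultured in 96-well plates, exposed to a single compound concentration, and assessed for percent growth 48 hours later.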 A number with no mark means an inactive call. Activity calls are given as the source filed them. The calls were made as follows: active = growth percent below 10; inactive = the rest.

Among the test systems are SK-MEL-2 melanoma; EKVX NSCLC; SN12C renal; UO-31 renal; TK-10 renal; ACHN renal; A498 renal; CCRF-CEM leukemia; MOLT-4 leukemia; RPMI-8226 leukemia; OVCAR-8 ovarian; OVCAR-5 ovarian; OVCAR-4 ovarian; SK-OV-3 ovarian; IGROV1 ovarian; HS 578T breast; NCI/ADR-RES ovarian; SR leukemia; OVCAR-3 ovarian.
Assay in all cases: NCI-60 one-dose screen, 48 h (100 = growth as untreated, 0 = no growth, -100 = all killed)
Common to all, as to details: 10 µM unless noted

Turning to `Clc1ccc2c(NCCCNc3nc(-n4ccnc4)nc4ccccc34)ccnc2c1`, the growth in the assay with SK-MEL-2 melanoma was 103%; in the assay on EKVX NSCLC, 70.3%; in the assay with SN12C renal it was 84.4%; in the assay with UO-31 renal it was 78.8%; in the assay on TK-10 renal, 102%; with ACHN renal it was 97.7%. For the same molecule, the growth in the assay with A498 renal was 78.2%; in the assay on CCRF-CEM leukemia, 75.2%; in the assay with MOLT-4 leukemia, 68%; in the assay on RPMI-8226 leukemia it was 69.3%; in the assay on OVCAR-8 ovarian, 86.2%; with OVCAR-5 ovarian, 96.3%. The growth with OVCAR-4 ovarian was 75%; in the assay with SK-OV-3 ovarian, 94.5%; in the assay on IGROV1 ovarian, 79.1%; with HS 578T breast, 84.6%; in the assay on NCI/ADR-RES ovarian, 101%.
Consider `Cn1ccnc1C(=O)/C=C/c1ccc(CC(=O)Nc2ccccc2)cc1`, for which the growth was 54.6% with SK-MEL-2 melanoma; 17.6% in the assay on EKVX NSCLC; 16.1% in the assay with SN12C renal; 16% in the assay on UO-31 renal; 17.6% in the assay with TK-10 renal; 29% in the assay with ACHN renal. Further, the growth in the assay with A498 renal is 44.9%; with CCRF-CEM leukemia, 2.06% (active); with MOLT-4 leukemia, -1.23% (active); in the assay on SR leukemia, -10.7% (active); in the assay on RPMI-8226 leukemia it was -12.5% (active); with OVCAR-8 ovarian it was -0.35% (active). Also, the growth in the assay on OVCAR-5 ovarian was 29.6%; in the assay with OVCAR-4 ovarian, 31.4%; in the assay on SK-OV-3 ovarian, 27.3%; in the assay with IGROV1 ovarian it was 12.7%; with OVCAR-3 ovarian, -7.34% (active); with HS 578T breast it was 37.2%. Besides, in the assay on NCI/ADR-RES ovarian, the growth is 13.5%.
Take `CN1C(=O)C2(SCC(C(=O)NCc3ccccc3)N2C(=O)C2CCCCC2)c2ccccc21` (stereo unspecified): the growth with SK-MEL-2 melanoma was 81.8%; in the assay with EKVX NSCLC, 86.8%; in the assay with SN12C renal it was 102%; in the assay with UO-31 renal, 64%; in the assay on TK-10 renal, 115%; in the assay with ACHN renal it was 104%. In addition, the growth is 98.9% in the assay with A498 renal; 102% in the assay on CCRF-CEM leukemia; 78.7% in the assay with MOLT-4 leukemia; 83.3% in the assay with SR leukemia; 95% with RPMI-8226 leukemia; 92% with OVCAR-8 ovarian. Also, the growth is 105% in the assay on OVCAR-5 ovarian; 88.1% with OVCAR-4 ovarian; 114% in the assay on SK-OV-3 ovarian; 88% in the assay with IGROV1 ovarian; 90.5% in the assay with OVCAR-3 ovarian; 89.3% with HS 578T breast. Besides, the growth in the assay with NCI/ADR-RES ovarian was 94.2%.
On to `Oc1ccc(N=Cc2ccccc2O)cc1`, for which the growth in the assay on SK-MEL-2 melanoma is 141%; in the assay on EKVX NSCLC, 103%; with SN12C renal, 102%; in the assay on UO-31 renal it was 77.3%; with TK-10 renal, 101%; in the assay with ACHN renal, 88.3%. Moreover, the growth in the assay with A498 renal is 112%; in the assay on CCRF-CEM leukemia, 79.5%; in the assay with MOLT-4 leukemia, 89.6%; in the assay with SR leukemia, 83.7%; in the assay on OVCAR-8 ovarian, 83.6%; in the assay on OVCAR-5 ovarian, 87.3%. Also, the growth was 89.3% with OVCAR-4 ovarian; 98.5% with SK-OV-3 ovarian; 90.2% with IGROV1 ovarian; 90.6% in the assay on OVCAR-3 ovarian; 112% in the assay with HS 578T breast; 98.2% in the assay with NCI/ADR-RES ovarian.
Regarding `CC(=O)c1cc2c(N)c(C(=O)Nc3cccc4ccccc34)sc2nc1C`, the growth is 36.5% in the assay on SK-MEL-2 melanoma; 46.4% in the assay on EKVX NSCLC; 40.9% in the assay with SN12C renal; 42.9% in the assay on UO-31 renal; 56.2% in the assay on TK-10 renal; 47.6% in the assay with ACHN renal. Further, the growth in the assay with A498 renal was 13.6%; in the assay with CCRF-CEM leukemia, 6.95% (active); with MOLT-4 leukemia it was 24%; in the assay with SR leukemia, 12.7%; in the assay with RPMI-8226 leukemia, 10.2%; in the assay on OVCAR-8 ovarian, 21.5%. For the same molecule, the growth is 64% with OVCAR-5 ovarian; 59.6% in the assay with OVCAR-4 ovarian; 26.8% with SK-OV-3 ovarian; 34.7% with IGROV1 ovarian; -5.38% (active) in the assay with OVCAR-3 ovarian; 38.2% in the assay on HS 578T breast. Besides, the growth with NCI/ADR-RES ovarian was 16.3%.
As for `Clc1ccc2c(NCCNc3nc(N4CCCCC4)nc4ccccc34)ccnc2c1`, the growth with SK-MEL-2 melanoma is -61.8% (active); in the assay on EKVX NSCLC it was 32.9%; with SN12C renal, -2.91% (active); in the assay with UO-31 renal it was -97.6% (active); in the assay on TK-10 renal, -32.5% (active); in the assay with ACHN renal it was -72.8% (active). Also, the growth in the assay on A498 renal was 75.8%; in the assay with CCRF-CEM leukemia, 0.574% (active); with MOLT-4 leukemia, 7.69% (active); with SR leukemia, -29.5% (active); in the assay with RPMI-8226 leukemia, -41.6% (active); in the assay on OVCAR-8 ovarian, -30.5% (active). Further, the growth in the assay on OVCAR-5 ovarian was 25.4%; in the assay on OVCAR-4 ovarian, 34.2%; in the assay on SK-OV-3 ovarian it was -2.73% (active); with IGROV1 ovarian, 30.4%; in the assay on OVCAR-3 ovarian it was -64.7% (active); with HS 578T breast, 37.9%. Also, in the assay with NCI/ADR-RES ovarian, the growth is 25.4%.
As for `OC(COc1cccc2ccccc12)CN1CCN(c2ccccc2Cl)CC1` (stereo unspecified), the growth with SK-MEL-2 melanoma was 44.6%; in the assay with EKVX NSCLC, 102%; in the assay on SN12C renal it was 105%; in the assay on UO-31 renal, 85.1%; with TK-10 renal, 100%; in the assay with ACHN renal it was 102%. The growth in the assay on A498 renal is 90%; in the assay on MOLT-4 leukemia, 107%; in the assay with SR leukemia, 78.3%; with OVCAR-8 ovarian, 98.4%; in the assay with OVCAR-5 ovarian, 85.3%; in the assay on OVCAR-4 ovarian it was 92.7%. The growth in the assay with SK-OV-3 ovarian is 89.2%; in the assay with IGROV1 ovarian it was 117%; in the assay with HS 578T breast, 107%; in the assay with NCI/ADR-RES ovarian it was 89.4%.
For `FC(F)(F)Oc1ccc2nc3nc4ccc[nH]c4cc3c2c1`, the growth is 98% in the assay on SK-MEL-2 melanoma; 62.8% with EKVX NSCLC; 87.5% with SN12C renal; 61.8% in the assay on UO-31 renal; 64.7% in the assay on TK-10 renal; 56.4% in the assay on ACHN renal. Further, the growth is 98.1% with A498 renal; 75.7% in the assay on CCRF-CEM leukemia; 68.9% in the assay on MOLT-4 leukemia; 43.9% in the assay on SR leukemia; 71.7% with RPMI-8226 leukemia; 69.9% in the assay on OVCAR-8 ovarian. The growth in the assay on OVCAR-5 ovarian was 115%; in the assay with OVCAR-4 ovarian it was 31.5%; in the assay on SK-OV-3 ovarian, 63.8%; in the assay on IGROV1 ovarian, 74.6%; with OVCAR-3 ovarian it was 98.2%; in the assay on HS 578T breast, 56.7%. The growth in the assay on NCI/ADR-RES ovarian was 85.8%.

The values above are taken from PubChem BioAssay (NCI).
